“And” between values parts separate entries of the source, which are not always exact repeats. Equal entries are not always repeated. The source made the active and inactive calls. Cut-off read from the data, not from the text of the source, unless noted: active = nuclear beta-catenin stimulation mostly above about 4.2% (no sharp cut-off); inactive = mostly below about 10%.

A short description of assay [1]: Wnt pathway potentiators raising nuclear beta-catenin – imaging, WNT3A-conditioned medium, mouse C2C12, NPC library, primary screen (AID 1117326). The settings on record: stronger effect = higher value.
The nature of assay [2]: stimulators of insulin release from INS-1E, primary screen, cell-based, 5 mM glucose, NPC library (AID 1117329;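 active = compound raises insulin release from rat beta cells at 5 mM glucose, no numeric limit stated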). The settings on record: rat INS-1E insulin secretion, at 10 µM, stronger effect = higher value.
Assay [3] can be described thus: GLP1 release stimulators, primary, NCI-H716, NPC library (AID 1117341;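 active = compound raises GLP1 secretion from the human gut endocrine cells, with no numeric limit stated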). The settings on record: NCI-H716 cells, at 10 µM, stronger effect = higher value.
Assay [4] is described as follows: growth inhibition of GSK3B-pretreated HCT116 cells – cell-based, CellTiter-Glo, 0.2 to 20 µM (AID 1117336;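 active = compounds lowering colon cancer cell viability after pretreatment blocking the GSK3B kinase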). The settings on record: HCT116 viability after GSK3B inhibitor, at 20 µM, stronger effect = higher value. (In general: In ATP-based viability assays light output follows the ATP content of the culture.)
The nature of assay [5]: HCT116 colon cancer cell growth inhibition, primary screen, CellTiter-Glo luminescence, NPC library (AID 1117342;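 active = compounds that lower survival of HCT116 colon cancer cells in the luminescence readout, no numeric limit stated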). To be noted: at 20 µM (top of the series).
Assay [6] in a line: reduced SW480 viability measured with CellTiter-Glo, NPC library, primary (AID 1117343;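 active = compounds that lower viability of the colon cancer cells in the luminescence readout, with no numeric limit stated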). The settings on record: CellTiter-Glo luminescence; at 20 µM (top of the series).
The nature of assay [7]: NPC library primary testing for decreased DLD-1 cell viability via CellTiter-Glo (AID 1117346;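 active = compounds that lower survival of DLD-1 colon cancer cells in the luminescence readout, no cutoff given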). To be noted: DLD-1 viability, CellTiter-Glo luminescence; at 20 µM (top of the series).
Assay [8] is described as follows: inhibition of endothelial tube formation, primary screen, imaging, VEGF stimulated, CD31 staining, tube area, NPC library (AID 1117340;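 active = compound that reduces growth-factor-driven endothelial tube area in a mixed cell culture, no cutoff stated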). The settings on record: VEGF-stimulated ADSC/ECFC co-culture, at 10 µM, stronger effect = higher value.
The target in assay [9] is NAD(+) hydrolase SARM1 (Homo sapiens) (UniProt Q6SZW1). Description: blocking NAD cleavage by SARM1 SAM-TIR – cell lysate, NAD-Glo luminescence (AID 1508614;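 active = compound whose remaining NAD level is above about 45 nM, limit read from the data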;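 note: higher remaining NAD means stronger inhibition of SARM1 NADase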). To be noted: SAM-TIR HEK293T lysate NADase, at 1 µM, stronger effect = higher value.
The nature of assay [10]: P. berghei load reduction in hepatocytes – cell-based, HepG2, luciferase luminescence, HepG2 viability, primary screen (AID 624349; in the data active = parasite load remaining mostly below about 12%, no sharp cut-off; inactive = mostly above about 10%;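 note: 100% = mean of DMSO negative control wells on the same plate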). The settings on record: P. berghei liver stage in HepG2, luciferase luminescence, concentration not given here; parasite load remaining: stronger effect = lower value; viability: measured here: HepG2 viability without parasites.
Assay [11] is described as follows: viability loss with induced miR-34 in A549 – imaging, A549 dox-inducible miR-34, nuclei and caspase counts, primary screen (AID 1347080;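 active = compounds whose cell count with miR-34 switched on is under 0.7 times the count with it off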). The settings on record: A549 miR-34 inducible, Hoechst nuclei count, 48 h.
A short description of assay [12]: MELAS cybrid and Rieske KO viability enhancers – cell-based, MELAS cybrids, Rieske KO mouse fibroblasts, CellTiter-Glo, primary screen (AID 1508586;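 active = mean z-score across replicates of 1.96 or higher in either the MELAS or the Rieske mutant cell line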;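 note: z relative to plate mean and SD of compound and empty wells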). The settings on record: low glucose.
Assay [13] can be described thus: compounds altering viability of human ES cells (AID 493140; call rule not given here;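 note: cells exposed to compounds for four days before counting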). To be noted: human embryonic stem cell survival screen; stronger effect = higher value.
[14] abbreviates: measured here: relative caspase fold change +Dox/-Dox.
[15] abbreviates: measured here: total cells with miR-34 induction, stronger effect = lower value.
Setting [16] is: measured here: total cells without miR-34 induction.
The mark [17] stands for this setting: MELAS cybrid survival, CellTiter-Glo 48 h, stronger effect = higher value.
Where [18] appears, read: Rieske KO mouse fibroblast survival, CellTiter-Glo 72 h.

Sequence of NAD(+) hydrolase SARM1 (Homo sapiens) (Q6SZW1 whole entry, looked up): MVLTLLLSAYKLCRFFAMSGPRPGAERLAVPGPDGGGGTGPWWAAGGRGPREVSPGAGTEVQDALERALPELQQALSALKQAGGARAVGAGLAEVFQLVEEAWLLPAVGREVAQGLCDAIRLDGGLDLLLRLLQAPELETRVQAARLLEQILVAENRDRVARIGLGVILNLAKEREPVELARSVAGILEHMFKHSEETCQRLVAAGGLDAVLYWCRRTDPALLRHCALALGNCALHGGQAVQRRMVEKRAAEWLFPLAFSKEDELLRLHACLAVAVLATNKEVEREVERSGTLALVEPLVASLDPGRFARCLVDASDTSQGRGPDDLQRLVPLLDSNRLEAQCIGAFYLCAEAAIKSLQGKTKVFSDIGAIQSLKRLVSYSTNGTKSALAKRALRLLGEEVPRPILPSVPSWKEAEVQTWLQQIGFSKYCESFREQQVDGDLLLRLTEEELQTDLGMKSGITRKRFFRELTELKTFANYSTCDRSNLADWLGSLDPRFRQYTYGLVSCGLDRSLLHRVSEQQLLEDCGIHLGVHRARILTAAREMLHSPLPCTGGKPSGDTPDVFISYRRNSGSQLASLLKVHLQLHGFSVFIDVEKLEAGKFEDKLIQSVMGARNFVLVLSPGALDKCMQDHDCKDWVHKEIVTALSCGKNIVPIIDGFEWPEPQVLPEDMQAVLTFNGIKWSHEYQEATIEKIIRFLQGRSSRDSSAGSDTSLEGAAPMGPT

Turning to `CC=CC1C(C(=O)OCc2c(F)c(F)c(COC)c(F)c2F)C1(C)C` (configuration not stated), the nuclear beta-catenin stimulation in assay [1] (at 10 µM) was 2.1% (inactive); in [1] (stimulation, at 2 µM), -0.3%. Besides, the insulin secretion stimulation in assay [2] is 0.95% (inactive). Further, the GLP1 secretion stimulation in [3] was -3.8% (inactive).
Turning to `CCCCCCCCOC(=O)c1ccccc1C(=O)OCCCCCCCC`, the nuclear beta-catenin stimulation in assay [1] (at 10 µM) is 3.1% (inactive); in [1] (stimulation, at 2 µM), -1.3%. For the same compound, the insulin secretion stimulation in assay [2] was 0.05% (inactive). In [4], the viability decrease is 5.3% (inactive). Besides, in assay [3], the GLP1 secretion stimulation was -0.4% (inactive). The inhibition of viability in assay [5] is 32% (inactive). Moreover, the viability decrease (inhibition) in assay [6] is -4.6% (inactive); in [7] it was 3.6% (inactive).
`COCC(C)N(C(=O)CCl)c1c(C)csc1C` (configuration not stated): the nuclear beta-catenin stimulation in assay [1] (at 10 µM) was 0.5% (inactive); in assay [1] (stimulation, at 2 µM) it was 2.6%. Further, in assay [2], the insulin secretion stimulation is 0.7% (inactive). The GLP1 secretion stimulation in assay [3] was -0.9% (inactive).
For the compound `CCOc1cc(C=O)ccc1O`, the nuclear beta-catenin stimulation in [1] (at 10 µM) is -1.6% (inactive); in assay [1] (stimulation, at 2 µM) it was -0.8%. Besides, the insulin secretion stimulation in [2] was 0.4% (inactive). For the same compound, the viability decrease in assay [4] is 5.6% (inactive). Further, the tube area decrease in assay [8] is 0.8% (inactive). In addition, the GLP1 secretion stimulation in [3] is -3.6% (inactive). Besides, the inhibition of viability in assay [5] is 6% (inactive). In addition, the viability decrease (inhibition) was 6.9% (inactive) in assay [6] and -3% (inactive) in assay [7]. For the same compound, in assay [9], the remaining NAD is 10 nM (inactive).
What is called viability is a read-out of living cells in per cent, often relative to untreated cells. `O=C1OC2(c3cc(Br)c(O)cc3Oc3c2cc(Br)c(O)[c]3[Hg])c2ccccc21` (configuration not stated): in [10], the parasite load remaining was 65.8% (inactive). Moreover, the viability in assay [10] was 84.8%. The nuclear beta-catenin stimulation in assay [1] (at 10 µM) was 57.5% (active); in assay [1] (stimulation, at 2 µM) it was 3.4%. In assay [2], the insulin secretion stimulation was 7.2% (inactive). Also, the viability decrease in assay [4] was 77.7% (active). For the same compound, the tube area decrease in [8] was -234% (inactive). In [3], the GLP1 secretion stimulation was -1.4% (inactive). Also, in assay [5], the inhibition of viability was 52.1% (active). For the same compound, the values for the viability decrease (inhibition) in assay [6] and in assay [7] were 11.7% (inactive) and 38.2% (inactive), respectively. The fold change was 0.885 (inactive) in assay [11] (stronger effect = lower value, cell number ratio, induced over uninduced) and 1.08 in assay [11] (setting [14]). Also, the cell count in [11] (setting [15]) amounted to 9490; in assay [11] (setting [16]) it was 10700. The z-score in assay [12] (setting [17]) was -0.831 (inactive); in assay [12] (setting [18]) it was 0.0245.
Take `Clc1ccc(CCC(Cn2ccnc2)Sc2c(Cl)cccc2Cl)cc1` (configuration not stated): the survival in assay [13] is 15 (inactive). The parasite load remaining in assay [10] is 5.94% (inactive) and 63.9% (inactive). Further, in assay [10], the viability is 103% and 82.5%. Moreover, the nuclear beta-catenin stimulation in assay [1] (at 10 µM) is 15.6% (inactive); in assay [1] (stimulation, at 2 µM), 4.3%. Besides, in assay [2], the insulin secretion stimulation was -0.2% (inactive). Besides, the viability decrease in assay [4] was 101% (active). Also, the tube area decrease in [8] is 109% (active). The GLP1 secretion stimulation in [3] is 20.8% (active). For the same compound, the inhibition of viability in assay [5] is 101% (active). Further, the results for the viability decrease (inhibition) in assay [6] and in [7] were 123% (active) and 103% (active), respectively. The fold change in assay [11] (stronger effect = lower value) is 0.969 (inactive) and 0.821 (inactive) and 0.887 (inactive); in assay [11] (setting [14]) it was 0.807 and 1.54 and 0.572. Moreover, the cell count is 5090 and 6860 and 7040 in assay [11] (setting [15]); 5260 and 8350 and 7940 in assay [11] (setting [16]). Further, the z-score was 0.075 (inactive) and -0.442 (inactive) in assay [12] (setting [17]); -0.608 and 0.109 in assay [12] (setting [18]).
Turning to `C=C1CC[C@@]2(O)[C@H]3Cc4ccc(O)c5c4[C@@]2(CCN3CC2CC2)[C@H]1O5`, the nuclear beta-catenin stimulation is 0.5% (inactive) in [1] (at 10 µM) and 2.1% in assay [1] (stimulation, at 2 µM). The insulin secretion stimulation in [2] is 1.2% (inactive). Moreover, the viability decrease in assay [4] was -11.9% (inactive). Moreover, the tube area decrease in assay [8] was 5.1% (inactive). The GLP1 secretion stimulation in assay [3] was 2.6% (inactive). The inhibition of viability in [5] is 20.1% (inactive). The viability decrease (inhibition) is 7.8% (inactive) in [6] and 6.2% (inactive) in assay [7]. For the same compound, the z-score was 0.147 (inactive) in [12] (setting [17]) and -0.2 in assay [12] (setting [18]).

Source of the values: PubChem BioAssay.
